From PubChem BioAssay AID588590 (National Center for Advancing Translational Sciences (NCATS), 2011)
Several values for one entry are separate records, joined by “and”; a condition that tells them apart may be missing. Equal entries are not always repeated. The campaign covered roughly 390,000 compounds. About 4,000 (1%) were called active. Roughly 7% stayed inconclusive and do not appear here. The call rests on the fitted dose curve; in most records, active means well fitted inhibition curve with a large enough effect; inconclusive means small, poorly fitted or top-dose-only effect, or another doubt; inactive means no such curve, though single readings can be large or run the other way. Many of the other results were omitted from the sample, so actives are more common in it than they were. A structure can be active in one record and inactive in another.

Each molecule was assayed against DNA polymerase iota (Homo sapiens) (UniProt Q9UNA4) (assay: qHTS for Inhibitors of Polymerase Iota). Details: Pol iota fluorescent replication assay, 10 min; series mostly up to 115 µM.
Chain of DNA polymerase iota (Homo sapiens) (Q9UNA4 whole entry, looked up): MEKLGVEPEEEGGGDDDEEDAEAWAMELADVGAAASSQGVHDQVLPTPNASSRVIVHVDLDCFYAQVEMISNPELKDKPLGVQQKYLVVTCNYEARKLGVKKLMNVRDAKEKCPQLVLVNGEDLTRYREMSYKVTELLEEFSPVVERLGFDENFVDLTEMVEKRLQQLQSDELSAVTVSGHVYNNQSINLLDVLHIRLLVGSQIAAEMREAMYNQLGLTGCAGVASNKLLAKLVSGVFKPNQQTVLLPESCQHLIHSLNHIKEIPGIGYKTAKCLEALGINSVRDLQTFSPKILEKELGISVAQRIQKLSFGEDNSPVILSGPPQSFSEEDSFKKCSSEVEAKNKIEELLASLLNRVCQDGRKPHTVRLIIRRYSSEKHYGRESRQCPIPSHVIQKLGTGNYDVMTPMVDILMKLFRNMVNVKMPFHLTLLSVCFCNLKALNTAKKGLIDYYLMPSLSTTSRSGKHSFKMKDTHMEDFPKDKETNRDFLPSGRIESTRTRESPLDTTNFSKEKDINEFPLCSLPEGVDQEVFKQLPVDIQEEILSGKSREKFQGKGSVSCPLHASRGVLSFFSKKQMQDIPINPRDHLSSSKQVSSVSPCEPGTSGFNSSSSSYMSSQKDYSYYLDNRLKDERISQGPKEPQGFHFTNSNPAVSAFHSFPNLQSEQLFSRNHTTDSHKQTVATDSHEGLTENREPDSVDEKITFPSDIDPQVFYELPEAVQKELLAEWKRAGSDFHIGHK
Procedure, shortened: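 Pol iota at 10 nM preincubated 15 min with compounds at room temperature; reaction started with fluorescent substrate, 50 nM final. Fluorescence read kinetically at 0 and 10 min; buffer-only wells as negative control.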
Potency means the concentration at half of the fitted maximal effect.

Potency, inactive:
CC1=C(C)C(=O)OC(C(C)C2CCC3C4CC=C5CC(OC6OC(COC7OC(CO)C(O)C(O)C7O)C(O)C(O)C6O)CC(O)C5(C)C4CCC23C)C1 (centres undefined), O=C(CN1C(=O)c2cccc3cccc1c23)Nc1ccccc1, Cc1ccc(NC(=O)CSc2nc3c(c(=O)[nH]2)CN(Cc2ccc4c(c2)OCO4)CC3)cc1C, S=c1[nH]c(=S)c2n[nH]nc2[nH]1, CCCNC(=O)C(CC)n1nc(CC)n2c(cc3oc(C)cc32)c1=O (centres undefined), CN1CCN(C(CNC(=O)c2ccccc2F)c2ccc3c(c2)OCO3)CC1 (centres undefined), O=C(NCc1ccccc1)c1cccc(NC(=O)N2CCSc3ncccc32)c1, COc1ccc(-c2nc(S(=O)(=O)c3ccccc3)c(N3CCCCC3)o2)cc1, Cc1ccc(C(=O)OCC(=O)N2CC(C)CC(C)C2)cc1S(=O)(=O)N1CCCCC1 (centres undefined), Cc1cccc(NC(=O)c2nnn(CC(=O)Nc3ccc(C(C)C)cc3)c2N)c1C, CN(C)c1nccc(NCc2ccccc2)c1C#N, COc1ccc(-c2cc(-c3ccccc3)nc3c2COc2ccc(Cl)cc2-3)cc1, OC(CBr)C[n+]1cccc2cc(Br)ccc21 (centres undefined), CCOC(=O)c1ccc(NC(=O)CCS(=O)(=O)c2ccc(C)cc2)cc1, COc1ccc(N2CCN(C(=O)CNC(=O)c3ccc(C(C)(C)C)cc3)CC2)cc1, O=C(O)CSCC(=O)Nc1ccc(C(F)(F)F)cc1, COc1cc(CNCCSc2nnnn2C)ccc1OCc1c(F)cccc1Cl, CCCCCC(=O)Nc1ccc(S(=O)(=O)Nc2ccc(Cl)nn2)cc1, CCC(Sc1nnc(-c2ccc(OC)cc2)c(-c2ccc(OC)cc2)n1)C(=O)NC1CCCCC1 (centres undefined), O=C1/C(=C/c2coc3ccc(O)cc3c2=O)SC(=S)N1c1ccccc1, CCOc1ccc(OCC)c(NC(=O)CN(c2ccc(C)cc2)S(=O)(=O)c2c(C)n[nH]c2C)c1, COc1cc(CCC(=O)OCC(=O)Nc2cccc(S(N)(=O)=O)c2)cc(OC)c1OC, CCCCNC(=O)c1c[nH]c2ccc(S(=O)(=O)Nc3ccc(OCC)cc3)cc2c1=O, CC(C)CNC(=O)COC(=O)/C=C/c1ccco1, COc1cccc(C(=O)NC(=O)Nc2ccc(-c3cc(C(F)(F)F)nn3-c3ccccc3)cc2)c1, O=C(Cc1ccc([N+](=O)[O-])cc1)N/N=C/c1ccco1, Cc1c(NC(=O)C(C)(C)C)cccc1-c1nc2ccccc2s1, Cc1cccc(CN2Cc3cccc4c3[C@H](C=CC4)CC2=S)c1, CC(=O)c1cc(C#N)c(SCC(=O)Nc2nccs2)nc1C, CCCN1C(=O)C(NS(=O)(=O)c2ccc(N)cc2)(C(F)(F)F)C(C(=O)OC)=C1C (centres undefined), CCOc1ccc(/C=C(\C#N)c2nc3ccccc3c(=O)[nH]2)cc1OC, CCn1c(C)c(C)c2cc(C(=O)NCCc3cc(OC)ccc3OC)ccc21, C/C(=N\Nc1ccccc1)c1cccs1, COC(=O)c1ccccc1NS(=O)(=O)c1ccc2c(c1)CCCN2C(C)=O, CC(C)NC(=O)C1CCC(Cn2c(=O)c3sccc3n(Cc3ccc(F)cc3)c2=O)CC1 (centres undefined), Cc1ccccc1-n1c(=O)c2ccccc2n(Cc2ccc(F)cc2)c1=O, Cc1cccc(-n2ncc(C(=O)N3CCN(c4ccc(Cl)cc4)CC3)c2C2CCN(C(=O)OC(C)(C)C)CC2)c1, Cc1nn(C)c2c1c(C(F)(F)F)cc(=O)n2C(C)C(=O)NCc1ccc(Cl)cc1 (centres undefined), Cc1ccc(/C=C(\C#N)C(=O)Nc2cc(C)ccc2C)cc1, COc1ccc(CCn2c3c(c(=O)[nH]c2=S)CN(C(C)C)CN3)cc1OC, Cc1ccc(C(=O)N2CCc3cc(CNC(=O)c4ccc(Br)cc4)ccc32)cc1, CN(CC(=O)Nc1ccccc1F)S(=O)(=O)c1ccc2c(c1)c(=O)n(C)c(=O)n2C, O=C(c1cnn2c1NC(=C1CC1)C=C2C(F)F)N1CCc2ccccc2C1, COc1ccc(NC(=O)COCc2cc(-c3ccco3)on2)cc1, Cc1ccc(OCC(=O)Nc2ccccc2C(=O)NC2CC2)cc1C, CCCSc1ncccc1C(=O)O, COc1ccc(CNC(=O)CCC(=O)Nc2nnc(C(C)C)s2)cc1, Cc1ccc(NC(=O)Cc2ccc(NC(=O)N3CCCCc4ccccc43)cc2)cc1, CCOc1n[nH]c(-c2ccccc2)n1, CCC(=O)N1CCc2cc(Br)cc(S(=O)(=O)CCC(=O)NCc3ccccc3OC)c21, COc1cc2nc(C#Cc3nc4cc(OC)c(OC)cc4[nH]3)[nH]c2cc1OC, COc1ccccc1NC(=O)C1=C(C)Nc2ncnn2C1c1sccc1C (centres undefined), CC(C)(C)c1ccc(C(=O)NCc2nnc(SCC(=O)N3CCCc4ccccc43)n2-c2ccccc2)cc1, COc1ccc(C2Nc3ccc(NC(=O)COC(C)=O)cc3C(=O)N2Cc2ccccc2)cc1COc1ccc(NC(C)=O)cc1 (centres undefined), Cc1nn2c(=O)cc(COC(=O)CNC(=O)c3ccc(F)cc3)nc2s1, CC(C)(C)c1ccc(C(=O)NCC(c2ccco2)S(=O)(=O)c2ccc(F)cc2)cc1 (centres undefined), O=C(CCSCc1ccccc1F)N1CCN(c2ccc(Cl)cc2)CC1, CCc1cc2c(-c3ccccc3)cc(=O)oc2c2c1OCN(Cc1ccc(C)cc1)C2, Cc1ccc(Cl)cc1N1CCN(C(=O)c2cccn3c(=O)c4cc(Cl)ccc4nc23)CC1, Cc1csc[n+]1CCC1CCCCC1, COc1cc(OC)cc(C(=O)Nc2ccc3nc(Nc4cccc(C(F)(F)F)c4)cc(C)c3c2)c1, Cc1ccc2nc(/C(C#N)=C/c3ccc(-c4ccc(C(=O)OC(C)C)cc4)o3)[nH]c2c1, CN(c1ccc(O)cc1)c1nc(-c2cccnc2)cs1, COc1ccccc1/C=C/C=N/n1c(-c2ccc(Cl)cc2Cl)n[nH]c1=S, CC(C)N(C(=O)CSc1nnc(NC2CC2)s1)c1ccccc1, O=C(CCc1nc(CN2CCN(S(=O)(=O)c3ccc(Br)cc3)CC2)no1)N1CCCCC1, Cn1c(=O)cc(OCC(=O)N2CCN(c3ccccc3)CC2)c2ccccc21, CC(=O)Nc1ccc(S(=O)(=O)Nc2ccc(-c3ccc4nnc(C)n4n3)cc2)cc1, CC1(C)CC(=O)c2cc(C(=O)NCc3ccccc3)c(=O)[nH]c2C1, COC(=O)/C=C\C(=O)Nc1cccc([N+](=O)[O-])c1, COc1ccc(NS(=O)(=O)c2cc3c4c(c2)CC(=O)N4CCC3)cc1Cl, O=C(Nc1ccc(F)cc1F)c1ccc2c(=O)n3c(nc2c1)CCCCC3, CCC(=O)N1CCc2cc(Br)cc(S(=O)(=O)CCC(=O)N3CCN(c4ccc(F)cc4)CC3)c21, CCc1ccc(-c2cc(C(=O)NN3CCN(C)CC3)c3ccccc3n2)cc1, COc1cc(OC)c(OC)cc1/C=C1\C=Cc2ccccc21, COc1ccc(OC)c(CNC(=O)CN2C(=O)CCn3nc(-c4cn(C)c5ccccc45)cc32)c1, CCC(=O)Nc1cccc(C(=O)OCc2cc(=O)n3nc(CC)sc3n2)c1, Cc1cccc(-n2ccnc2SCC(=O)Nc2cccc3ccccc23)c1C, O=C1C2C3C=CC(C4CC34)C2C(=O)N1/N=C/c1ccc(-c2ccccc2[N+](=O)[O-])o1 (centres undefined), COc1ccc(C(=O)Nc2cccc(C(=O)OCc3cc(=O)n4c5c(sc4n3)CCCC5)c2)cc1, Cc1c(NC(=O)Nc2ccc(F)c(Cl)c2)c(=O)n(-c2ccccc2)n1C

Potency, inactive and 10 µM (active):
CC(C)(C)n1ncc2c(=O)n(Cc3ccc(Cl)cc3)cnc21

Potency, active:
CC(C)c1ccc2c(c1)c(SC(C)(C)C)c(CC(C)(C)C(=O)O)n2Cc1ccc(Cl)cc1 28.2 µM, O=C1/C(=C\c2ccc([N+](=O)[O-])cc2)CS(=O)(=O)C/C1=C/c1ccc([N+](=O)[O-])cc1 11.2 µM, O=C(NNc1c2ccccc2nc2ccccc12)c1cc2ccccc2cc1O 39.8 µM, Cc1ccc(NC(=O)c2cc(-c3ccc(C)o3)nc3ccccc23)nc1 20 µM, COc1cccc2c1C(=O)c1c(O)c3c(c(O)c1C2=O)CC(O)(C(C)=NNC(=O)c1ccc(Cl)c(Cl)c1)CC3OC1CC(N)C(O)C(C)O1 (centres undefined) 50.1 µM, CS(=O)(=O)N(CC(=O)NCc1ccco1)c1ccc2c(c1)OCO2 70.8 µM, COc1ccc(/C=C/C(=O)c2cc(Br)ccc(=O)c2O)cc1 2.51 µM, C/C(=N\Nc1ccc(S(N)(=O)=O)cc1[N+](=O)[O-])c1cccs1 25.1 µM, CC(C)n1cnc2c(NCc3ccccc3)cc(OCC3CCN(C)CC3)cc21 3.16 µM, CN(C)/C=C1/Nc2ccccc2C1=O 28.2 µM, CN(C)S(=O)(=O)c1cccc(-c2nn(-c3ccccc3)cc2/C=C2\SC(=S)N(CC(=O)O)C2=O)c1 31.6 µM, CC(=O)c1ccc(S(=O)(=O)N2CCN(C(=O)/C=C/c3ccc4ccccc4n3)CC2)cc1 44.7 µM, O=C(COC(=O)/C=C/c1ccc(Br)o1)Nc1cccc(S(=O)(=O)N2CCOCC2)c1 20 µM, CCc1cc(=O)oc2c(C)c(OCC(=O)NCCN3CCOCC3)ccc12 79.4 µM, CC(C)(C)C(=O)OCc1nc(-c2ccc(O)c(O)c2)cs1 31.6 µM, COc1ccc(CCC(=O)OCC(=O)Nc2ccc(C)c(S(=O)(=O)N(C)C)c2)cc1 89.1 µM, CS(=O)(=O)c1ccc2c(c1)SC1=NC(=O)/C(=C/c3ccco3)C(=N)N12 14.1 µM
